Test results from the supplement of paper PMC4022240.
± gives the standard deviation.

Legend:
Experiment in all cases: peptide microarray binding signal (635 nm), min-max normalized on array (fraction of array maximum); higher = stronger binding
Settings in all cases: peptide region: H3 20-32
[1] = biological target: T1, HaloTag-ATRX ADD domain (163-292)
T1 chain: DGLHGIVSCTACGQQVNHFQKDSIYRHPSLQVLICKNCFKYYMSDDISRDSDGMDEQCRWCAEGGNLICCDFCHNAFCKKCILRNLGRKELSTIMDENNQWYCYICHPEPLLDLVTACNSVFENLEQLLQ
Method in brief: (§1)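 Binding signal is the mean intensity of triplicate spots, min-max scaled within each library. Histone 13-mer peptide–cellulose conjugates were spotted in triplicate on nitrocellulose with a Cy3 tracer and blocked overnight at 4°C. Probing lasted 1 h at 4°C, either with biotin-labelled HaloTag reader fusions (10 nM to 1 μM) and streptavidin-Alexa Fluor 647 or with rabbit histone antibodies (1:10,000 to 1:2,000) and anti-rabbit Alexa 647. An Axon GenePix 4000B read signal at 635 nm and misprints at 532 nm.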

[2] = biological target: HaloTag-ING2 PHD (mouse Ing2 200-280)
Method in brief: as §1

[3] = biological target: anti-H3K4me3 antibody ab8580
Method in brief: as §1

[4] = biological target: anti-H3K9me3 antibody ab8898
Method in brief: as §1

[5] = peptide modifications: H3K27me3, binder concentration: 1:2,000 dilution
[6] = peptide modifications: H3K27me3, binder concentration: 1:10,000 dilution
[7] = peptide modifications: H3K27ac H3S28ph, binder concentration: 1:2,000 dilution
[8] = peptide modifications: H3K27ac H3S28ph, binder concentration: 1:10,000 dilution
[9] = peptide modifications: H3R26cit H3K27me3, binder concentration: 1:2,000 dilution
[10] = peptide modifications: H3R26cit H3K27me3, binder concentration: 1:10,000 dilution
[11] = peptide modifications: H3R26cit H3K27me2, binder concentration: 1:2,000 dilution
[12] = peptide modifications: H3R26cit H3K27me2, binder concentration: 1:10,000 dilution
[13] = peptide modifications: H3R26me2a H3K27ac, binder concentration: 1:2,000 dilution
[14] = peptide modifications: H3R26me2a H3K27ac, binder concentration: 1:10,000 dilution
[15] = peptide modifications: H3R26me1 H3K27me3, binder concentration: 1:2,000 dilution
[16] = peptide modifications: H3R26me1 H3K27me3, binder concentration: 1:10,000 dilution
[17] = peptide modifications: H3R26me1 H3K27me1, binder concentration: 1:2,000 dilution
[18] = peptide modifications: H3R26me1 H3K27me1, binder concentration: 1:10,000 dilution
[19] = peptide modifications: H3K27me2 H3S28ph, binder concentration: 1:2,000 dilution
[20] = peptide modifications: H3K27me2 H3S28ph, binder concentration: 1:10,000 dilution
[21] = peptide modifications: H3K27me1, binder concentration: 1:2,000 dilution
[22] = peptide modifications: H3K27me1, binder concentration: 1:10,000 dilution
[23] = peptide modifications: H3K27me3 H3S28ph, binder concentration: 1:2,000 dilution
[24] = peptide modifications: H3K27me3 H3S28ph, binder concentration: 1:10,000 dilution

For LATKAARKSAPAT [H3 20-32 L A T K A A R Kme3 S A P A T], the “peptide microarray binding signal” value ([1]; peptide modifications: H3K27me3, binder concentration: 50 nM) was 0.00602 ± 0.00022, the “peptide microarray binding signal” value ([1]; peptide modifications: H3K27me3, binder concentration: 500 nM) was 0.008 ± 0.00041 and the “peptide microarray binding signal” value ([2]; peptide modifications: H3K27me3, binder concentration: 10 nM) was 0.0119 ± 0.00027. The “peptide microarray binding signal” value ([2]; peptide modifications: H3K27me3, binder concentration: 100 nM) was 0.0118 ± 0.00043, the “peptide microarray binding signal” value [3, 5] was 0.0112 ± 0.0008 and the “peptide microarray binding signal” value [3, 6] was 0.00907 ± 0.0011. For the same binder, the “peptide microarray binding signal” value [4, 5] was 0.0533 ± 0.0049 and the “peptide microarray binding signal” value [4, 6] was 0.0225 ± 0.0027.

In the case of LATKAARKSAPAT [H3 20-32 L A T K A A R Kac Sph A P A T], the “peptide microarray binding signal” value ([1]; peptide modifications: H3K27ac H3S28ph, binder concentration: 50 nM) is reported as 0.00903 ± 0.00081, the “peptide microarray binding signal” value ([1]; peptide modifications: H3K27ac H3S28ph, binder concentration: 500 nM) is reported as 0.0153 ± 0.0002 and the “peptide microarray binding signal” value ([2]; peptide modifications: H3K27ac H3S28ph, binder concentration: 10 nM) is reported as 0.0221 ± 0.0015. For the same binder, the “peptide microarray binding signal” value ([2]; peptide modifications: H3K27ac H3S28ph, binder concentration: 100 nM) was 0.0405 ± 0.0074, the “peptide microarray binding signal” value [3, 7] was 0.00951 ± 0.0017 and the “peptide microarray binding signal” value [3, 8] was 0.0101 ± 0.0017. For the same binder, the “peptide microarray binding signal” value [4, 7] was 0.00536 ± 0.0021 and the “peptide microarray binding signal” value [4, 8] was 0.00277 ± 6.4e-05.

LATKAARKSAPAT [H3 20-32 L A T K A A Rcit Kme3 S A P A T] was tested, and the “peptide microarray binding signal” value ([1]; peptide modifications: H3R26cit H3K27me3, binder concentration: 50 nM) was 0.00564 ± 0.00031, the “peptide microarray binding signal” value ([1]; peptide modifications: H3R26cit H3K27me3, binder concentration: 500 nM) was 0.00676 ± 0.00027 and the “peptide microarray binding signal” value ([2]; peptide modifications: H3R26cit H3K27me3, binder concentration: 10 nM) was 0.0135 ± 0.00085. The “peptide microarray binding signal” value ([2]; peptide modifications: H3R26cit H3K27me3, binder concentration: 100 nM) was 0.0188 ± 0.00063, the “peptide microarray binding signal” value [3, 9] was 0.0286 ± 0.0025 and the “peptide microarray binding signal” value [3, 10] was 0.0204 ± 0.00089. For the same binder, the “peptide microarray binding signal” value [4, 9] was 0.0791 ± 0.0015 and the “peptide microarray binding signal” value [4, 10] was 0.05 ± 0.006.

With LATKAARKSAPAT [H3 20-32 L A T K A A Rcit Kme2 S A P A T] the “peptide microarray binding signal” value ([1]; peptide modifications: H3R26cit H3K27me2, binder concentration: 50 nM) was 0.00414 ± 5.8e-05, the “peptide microarray binding signal” value ([1]; peptide modifications: H3R26cit H3K27me2, binder concentration: 500 nM) was 0.00333 ± 0.00011 and the “peptide microarray binding signal” value ([2]; peptide modifications: H3R26cit H3K27me2, binder concentration: 10 nM) was 0.00692 ± 0.00014. The “peptide microarray binding signal” value ([2]; peptide modifications: H3R26cit H3K27me2, binder concentration: 100 nM) was 0.00843 ± 0.00034, the “peptide microarray binding signal” value [3, 11] was 0.00262 ± 0.00016 and the “peptide microarray binding signal” value [3, 12] was 0.00314 ± 4.6e-05. The “peptide microarray binding signal” value [4, 11] was 0.00196 ± 6.8e-05 and the “peptide microarray binding signal” value [4, 12] was 0.00167 ± 4.8e-05.

With LATKAARKSAPAT [H3 20-32 L A T K A A Rme2a Kac S A P A T] the “peptide microarray binding signal” value ([1]; peptide modifications: H3R26me2a H3K27ac, binder concentration: 50 nM) was 0.00467 ± 0.00027, the “peptide microarray binding signal” value ([1]; peptide modifications: H3R26me2a H3K27ac, binder concentration: 500 nM) was 0.0126 ± 0.0011 and the “peptide microarray binding signal” value ([2]; peptide modifications: H3R26me2a H3K27ac, binder concentration: 10 nM) was 0.0197 ± 0.0013. The “peptide microarray binding signal” value ([2]; peptide modifications: H3R26me2a H3K27ac, binder concentration: 100 nM) was 0.0246 ± 0.0016, the “peptide microarray binding signal” value [3, 13] was 0.00936 ± 0.0018 and the “peptide microarray binding signal” value [3, 14] was 0.0107 ± 0.00049. The “peptide microarray binding signal” value [4, 13] was 0.00763 ± 0.0006 and the “peptide microarray binding signal” value [4, 14] was 0.00565 ± 0.00056.

In the case of LATKAARKSAPAT [H3 20-32 L A T K A A Rme Kme3 S A P A T], the “peptide microarray binding signal” value ([1]; peptide modifications: H3R26me1 H3K27me3, binder concentration: 50 nM) is reported as 0.00668 ± 0.00028, the “peptide microarray binding signal” value ([1]; peptide modifications: H3R26me1 H3K27me3, binder concentration: 500 nM) is reported as 0.019 ± 0.0018 and the “peptide microarray binding signal” value ([2]; peptide modifications: H3R26me1 H3K27me3, binder concentration: 10 nM) is reported as 0.0343 ± 0.0033. For the same binder, the “peptide microarray binding signal” value ([2]; peptide modifications: H3R26me1 H3K27me3, binder concentration: 100 nM) was 0.0417 ± 0.0052, the “peptide microarray binding signal” value [3, 15] was 0.0743 ± 0.016 and the “peptide microarray binding signal” value [3, 16] was 0.0599 ± 0.0085. For the same binder, the “peptide microarray binding signal” value [4, 15] was 0.162 ± 0.016 and the “peptide microarray binding signal” value [4, 16] was 0.0985 ± 0.023.

In the case of LATKAARKSAPAT [H3 20-32 L A T K A A Rme Kme S A P A T], the “peptide microarray binding signal” value ([1]; peptide modifications: H3R26me1 H3K27me1, binder concentration: 50 nM) is reported as 0.00489 ± 4.8e-05, the “peptide microarray binding signal” value ([1]; peptide modifications: H3R26me1 H3K27me1, binder concentration: 500 nM) is reported as 0.00657 ± 0.0021 and the “peptide microarray binding signal” value ([2]; peptide modifications: H3R26me1 H3K27me1, binder concentration: 10 nM) is reported as 0.00794. For the same binder, the “peptide microarray binding signal” value ([2]; peptide modifications: H3R26me1 H3K27me1, binder concentration: 100 nM) was 0.0109 ± 0.00039, the “peptide microarray binding signal” value [3, 17] was 0.00355 ± 0.00035 and the “peptide microarray binding signal” value [3, 18] was 0.00474 ± 0.00018. The “peptide microarray binding signal” value [4, 17] was 0.0024 ± 8.4e-05 and the “peptide microarray binding signal” value [4, 18] was 0.001557 ± 1.5e-05.

In the case of LATKAARKSAPAT [H3 20-32 L A T K A A R Kme2 Sph A P A T], the “peptide microarray binding signal” value ([1]; peptide modifications: H3K27me2 H3S28ph, binder concentration: 50 nM) is reported as 0.00527 ± 0.00024, the “peptide microarray binding signal” value ([1]; peptide modifications: H3K27me2 H3S28ph, binder concentration: 500 nM) is reported as 0.0144 ± 0.00043 and the “peptide microarray binding signal” value ([2]; peptide modifications: H3K27me2 H3S28ph, binder concentration: 10 nM) is reported as 0.0156 ± 0.00093. For the same binder, the “peptide microarray binding signal” value ([2]; peptide modifications: H3K27me2 H3S28ph, binder concentration: 100 nM) was 0.0272 ± 0.0025, the “peptide microarray binding signal” value [3, 19] was 0.00985 ± 0.00073 and the “peptide microarray binding signal” value [3, 20] was 0.00508 ± 0.00053. For the same binder, the “peptide microarray binding signal” value [4, 19] was 0.00619 ± 0.0012 and the “peptide microarray binding signal” value [4, 20] was 0.0129 ± 0.0067.

For LATKAARKSAPAT [H3 20-32 L A T K A A R Kme S A P A T], the “peptide microarray binding signal” value ([1]; peptide modifications: H3K27me1, binder concentration: 50 nM) was 0.00455 ± 9.6e-05, the “peptide microarray binding signal” value ([1]; peptide modifications: H3K27me1, binder concentration: 500 nM) was 0.00714 ± 0.00042 and the “peptide microarray binding signal” value ([2]; peptide modifications: H3K27me1, binder concentration: 10 nM) was 0.00961 ± 0.00022. The “peptide microarray binding signal” value ([2]; peptide modifications: H3K27me1, binder concentration: 100 nM) was 0.0148 ± 0.00019, the “peptide microarray binding signal” value [3, 21] was 0.00402 ± 0.00028 and the “peptide microarray binding signal” value [3, 22] was 0.00405 ± 0.00025. For the same binder, the “peptide microarray binding signal” value [4, 21] was 0.00231 ± 0.00014 and the “peptide microarray binding signal” value [4, 22] was 0.00208 ± 3.9e-05.

In the case of LATKAARKSAPAT [H3 20-32 L A T K A A R Kme3 Sph A P A T], the “peptide microarray binding signal” value ([1]; peptide modifications: H3K27me3 H3S28ph, binder concentration: 50 nM) is reported as 0.00618 ± 0.00025, the “peptide microarray binding signal” value ([1]; peptide modifications: H3K27me3 H3S28ph, binder concentration: 500 nM) is reported as 0.0125 ± 0.00027 and the “peptide microarray binding signal” value ([2]; peptide modifications: H3K27me3 H3S28ph, binder concentration: 10 nM) is reported as 0.0171 ± 0.0012. The “peptide microarray binding signal” value ([2]; peptide modifications: H3K27me3 H3S28ph, binder concentration: 100 nM) was 0.037 ± 0.0095, the “peptide microarray binding signal” value [3, 23] was 0.0312 ± 0.0057 and the “peptide microarray binding signal” value [3, 24] was 0.0191 ± 0.0066. The “peptide microarray binding signal” value [4, 23] was 0.104 ± 0.021 and the “peptide microarray binding signal” value [4, 24] was 0.0474 ± 0.0052.
